According to the supplement of paper PMC11417369:
The full ranking holds about 25,000 sequences; the median of “ln(normalized median fluorescence intensity)” is about 6.7, and the highest 2% start at about 10. Shown is part of a subset that was picked to be rich in the highest values.

tested on: PfHDP1 homeodomain (GST-tagged); assay: gcPBM binding intensity (ln(normalized median fluorescence intensity)); higher = stronger DNA binding
In short: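 The binding buffer was 1× PBS containing 1% milk, 0.2 mg/ml BSA, 0.5% salmon testes DNA and 0.03% Triton X-100. In it, GST-tagged P. falciparum DNA-binding domains expressed in E. coli were applied for 1 h to an Agilent 4 × 180k array of primer-extended double-stranded 36-bp intergenic genomic probes plus negative controls. Binding intensity, read with Alexa488 anti-GST antibody and a 488 nm scan, is the highest Masliner-normalised natural-log median intensity across replicate spots of either probe orientation.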

Q: With “AAAATTAGGTATATATGTACATATATAAATATATAT [XGTACX_site3555]” as the sequence, how does the “gcPBM binding intensity (ln)” value read?
A: 6.8

Q: Which “gcPBM binding intensity (ln)” value does the source give for “AAGTGCATATTATTCACACATAATAATTGTATACCT [CACACA_site5965]” here?
A: 10.5

Q: With “CTAATCGTGCACAACTGTACATTTGTCAAGGGCAAT [XGTACX_site8662]” as the sequence, how does the “gcPBM binding intensity (ln)” value read?
A: 10.8

Q: With TTAATATATTATCTGGTGCATAAACACGTTATACCT as the sequence, how does the “gcPBM binding intensity (ln)” value read?
A: 10.6

Q: With “AATAATACACAATTTTGTACGTATTTAAAATATATT [XGTACX_site45]” as the sequence, how does the “gcPBM binding intensity (ln)” value read?
A: 6.74

Q: “TTTTTATATTTTTGCACACATTCTTTACTCTTCAAA [CACACA_site2210]” was tested. Which “gcPBM binding intensity (ln)” value did it give?
A: 10.4

Q: “TATATATTAAACTTTGCACACATAATTTAACTACAA [CACACA_site3440]” was tested. Which “gcPBM binding intensity (ln)” value did it give?
A: 10.7

Q: “AATTCGTACCTCATTTGTACATATATATATATATAT [XGTACX_site5513]” was tested. Which “gcPBM binding intensity (ln)” value did it give?
A: 9.34

Q: For “TCTATTATCCTTTGCACACAAAATAAATGAAAAAAT [CACACA_site3029]”, which “gcPBM binding intensity (ln)” value is on record?
A: 9.75

Q: For ATTTATTTCTTGTTAGTGCACTTTCTTTGGTAAAAT, which “gcPBM binding intensity (ln)” value is on record?
A: 10.9

Q: How did the “gcPBM binding intensity (ln)” value turn out when “AAATATTATAATAATTGTACTATATATACAGTTATT [XGTACX_site1963]” was run?
A: 6.39

Q: Which “gcPBM binding intensity (ln)” value does the source give for “TTATAATCCATAATTGCACACAATATATTCATATTT [CACACA_site3916]” here?
A: 10.1

Q: For “TCCTTTCAACCATATATAATGACATGTACTCAAAAA [GTGCAC_negctrl_site417]”, which “gcPBM binding intensity (ln)” value is on record?
A: 6.77

Q: For “AAAAAAAAAATTAATTGTACTAAAAAAATATTATAT [XGTACX_site8903]”, which “gcPBM binding intensity (ln)” value is on record?
A: 6.41

Q: Which “gcPBM binding intensity (ln)” value does the source give for “TATATATATATAACAACACACACAGATCATAAAACT [CACACA_site8670]” here?
A: 8.9

Q: “TTTTATCACATTATTGCACACACATAAAGAAAAAAA [CACACA_site8922]” was tested. Which “gcPBM binding intensity (ln)” value did it give?
A: 9.63

Q: “TGTGTTCATATATGCACACGCATATATATTATTGTT [CACACA_site3822]” was tested. Which “gcPBM binding intensity (ln)” value did it give?
A: 9.67

Q: With “ATGAAAATTTATATTGCACACATAGGGAATAAAAAA [CACACA_site8667]” as the sequence, how does the “gcPBM binding intensity (ln)” value read?
A: 10.4

Q: “TATAATATTTGGTGCACACAAATTAACAACTGTTTA [CACACA_site3742]” was tested. Which “gcPBM binding intensity (ln)” value did it give?
A: 10.8

Q: “GCTTGTACATTTTTAAAAAATGACTTCGAAAGGAAT [CACACA_negctrl_site453]” was tested. Which “gcPBM binding intensity (ln)” value did it give?
A: 7.01

Q: With “GGCTTTTTTTAATATGCACACATATATTTTATATAT [CACACA_site8647]” as the sequence, how does the “gcPBM binding intensity (ln)” value read?
A: 10.2

Q: With “TATTTTATCATTTGCACACGCACACCCACATAAAAA [CACACA_site354]” as the sequence, how does the “gcPBM binding intensity (ln)” value read?
A: 10.5

Q: How did the “gcPBM binding intensity (ln)” value turn out when “TATATATTCATAAAGTGTACATGTTTATATATATAT [XGTACX_site7585]” was run?
A: 8.53

Q: For “TAAATTATATTATGCACACTTAAAAATATATTTAAC [CACACA_site3512]”, which “gcPBM binding intensity (ln)” value is on record?
A: 9.29

Q: With “AATAATAAAAAATATACACACATATATAAATAAATA [CACACA_site6164]” as the sequence, how does the “gcPBM binding intensity (ln)” value read?
A: 6.35

Q: With “TTATAAAAAATTTTAGTGCATATATGATTTATATAT [GTGCAC_site9831]” as the sequence, how does the “gcPBM binding intensity (ln)” value read?
A: 9.44

Q: For “TTTTTAAAAAATAAGAAAAAATAAATATATTACAAA [XGTACX_negctrl_site191]”, which “gcPBM binding intensity (ln)” value is on record?
A: 6.58

Q: How did the “gcPBM binding intensity (ln)” value turn out when “TGAATATTCATATGCACACAAATTAATATACATAAT [CACACA_site442]” was run?
A: 10.3

Q: Which “gcPBM binding intensity (ln)” value does the source give for “AGTAATAGTTTGTGCACACTCAAGTATATCATAGAT [CACACA_site6082]” here?
A: 11.1

Q: TCCATATGCAAACTGGTGCACAAGTAGCTTTTATAT was tested. Which “gcPBM binding intensity (ln)” value did it give?
A: 10.8

Q: For “AGCACATAAATAATTAAACACACATTGTTCTAGACA [CACACA_site8746]”, which “gcPBM binding intensity (ln)” value is on record?
A: 6.3

Q: For “ATAGAAATATTATATTGTACGAACAGTTATTAACAA [XGTACX_site2137]”, which “gcPBM binding intensity (ln)” value is on record?
A: 6.56

Q: With “TATTTATAGATATATACACACATATACATATTGTTT [CACACA_site7611]” as the sequence, how does the “gcPBM binding intensity (ln)” value read?
A: 6.63

Q: With “TAAATTTTAATAAATACACACAAATTTTAATTCTAT [CACACA_site6039]” as the sequence, how does the “gcPBM binding intensity (ln)” value read?
A: 6.27

Q: Which “gcPBM binding intensity (ln)” value does the source give for “CATATAAAAATGTGCACACACACACCGATATATATT [CACACA_site4940]” here?
A: 10.8

Q: For “TTATTTTCTTTCTATGCACACGCACGTATTTGCCCA [CACACA_site9104]”, which “gcPBM binding intensity (ln)” value is on record?
A: 9.79

Q: Which “gcPBM binding intensity (ln)” value does the source give for “TTTTTAGTTAATTAAACACACAAAAAAAAAAATAAA [CACACA_site3930]” here?
A: 6.4

Q: “AGTAAATAACACAAATATGAATGAAAAAAAAAATAT [GTGCAC_negctrl_site235]” was tested. Which “gcPBM binding intensity (ln)” value did it give?
A: 6.82

Q: For “TAAATTTTTAAATACACACATACACCCATACAGACA [CACACA_site548]”, which “gcPBM binding intensity (ln)” value is on record?
A: 7.18

Q: For “TATATTAAACTTTGCACACATAATTTAACTACAAAG [CACACA_site3441]”, which “gcPBM binding intensity (ln)” value is on record?
A: 10.5

Q: “ATATAAAGGTTTATTAGTACACATTAGAATACTTTT [XGTACX_site4492]” was tested. Which “gcPBM binding intensity (ln)” value did it give?
A: 6.22

Q: For “ACATATTATTCAAGTGCACACTTTATATTTATGATT [CACACA_site3295]”, which “gcPBM binding intensity (ln)” value is on record?
A: 8.81

Q: For “TATATGTAGATTAAACGTACTTACAACGGAATTATC [XGTACX_site3036]”, which “gcPBM binding intensity (ln)” value is on record?
A: 6.67

Q: How did the “gcPBM binding intensity (ln)” value turn out when “GTGCATATATGATATACACACAATATAATAGTATGT [CACACA_site2460]” was run?
A: 7.18

Q: For “AAAAAAAAGAAAGAAAGTACAAATTATAAAATGAAC [XGTACX_site860]”, which “gcPBM binding intensity (ln)” value is on record?
A: 6.62

Q: “TATATATATATATATTGTACTAATTGTGCAAATGAG [XGTACX_site682]” was tested. Which “gcPBM binding intensity (ln)” value did it give?
A: 10.9

Q: Which “gcPBM binding intensity (ln)” value does the source give for “TATATATATATATGTGCACACATAATAAAAAAAAAA [CACACA_site3830]” here?
A: 10.1

Q: For “ATTATGAAATATCGTGCACACACGAATAATATAAGA [CACACA_site1294]”, which “gcPBM binding intensity (ln)” value is on record?
A: 9.49

Q: “ATACGCACACATATATGTACATATTGTATATATATA [XGTACX_site3962]” was tested. Which “gcPBM binding intensity (ln)” value did it give?
A: 8.34

Q: How did the “gcPBM binding intensity (ln)” value turn out when “AGATAAAAAAAGTACACACACACATATATATATATA [CACACA_site3072]” was run?
A: 9.22

Q: For “AATAATATTTATTTTTGTACATATGTGCATTATAAA [XGTACX_site3682]”, which “gcPBM binding intensity (ln)” value is on record?
A: 11.2

Q: How did the “gcPBM binding intensity (ln)” value turn out when “TTTTTTATTTATTGTTATACATCTTACTACTTATAA [GTGCAC_negctrl_site381]” was run?
A: 6.63

Q: Which “gcPBM binding intensity (ln)” value does the source give for “AATTATATTTAGTATATGCACACTTTATGTTTGTTA [CACACA_site2025]” here?
A: 9.36

Q: Which “gcPBM binding intensity (ln)” value does the source give for “TTAAAAAAGAATTGTGCACACACAAAAAATGTTCAT [CACACA_site1102]” here?
A: 10.6

Q: How did the “gcPBM binding intensity (ln)” value turn out when “TAATAAATCAAATGCACACACACAAAAAAAAAAAAA [CACACA_site161]” was run?
A: 10

Q: With “TATAAAAAAATAAAAGGAATATACTTGCAAAGGGTA [CACACA_negctrl_site1438]” as the sequence, how does the “gcPBM binding intensity (ln)” value read?
A: 8.14

Q: “ATATGTATGTATTTATTATTGTGCATTGTATTTATA [CACACA_negctrl_site664]” was tested. Which “gcPBM binding intensity (ln)” value did it give?
A: 10.3

Q: With AAATGAATATTCATAGTGCAATATATAAATGAAAAT as the sequence, how does the “gcPBM binding intensity (ln)” value read?
A: 9.5

Q: Which “gcPBM binding intensity (ln)” value does the source give for “TTAGGAAGCTCACAAAATAAAGTGAAAAGAAGAAAA [XGTACX_negctrl_site572]” here?
A: 6.45

Q: Which “gcPBM binding intensity (ln)” value does the source give for “TAGAATGTATGTAGTGCACACCTCTATAATATATTA [CACACA_site1873]” here?
A: 10.5
